Drawing on PubChem BioAssay (EPA / NIEHS), this text covers outcome and AC50 for four molecules.

Test [1] can be described thus: CEETOX_H295R_PROG: CeeTox H295R High-throughput Steroidogenesis Assay for Progesterone (PROG) (AID 2283442).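 For AC50: human H295R adrenal cells primed with 10 µM forskolin before dosing; progesterone secreted into medium by H295R cells measured by HPLC-MS/MS.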 Conditions: actives raise or lower the signal. The essentials:
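Steps: seed H295R cells and let them adhere overnight; prime 48 h with 10 uM forskolin; dose with compound in DMSO at 0.1% final for 48 h; extract medium steroids with MTBE; measure progesterone by LC-MS/MS. MTT viability was run in the same wells.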

Read-out in test [2]: Tumor necrosis factor receptor superfamily member 6 (Homo sapiens) (UniProt P25445)
Description: LTEA_HepaRG_FAS: Life Technologies and Expression Analysis (LTEA) Assay for Fas cell surface death receptor (FAS) using HepaRG (AID 2283447). To be noted: mRNA level, 48 h; actives raise or lower the signal. A digest of the protocol: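 FAS transcript level was measured by TaqMan qRT-PCR against three housekeeping genes after 48 h chemical exposure. Cells were HepaRG, 0.5% DMSO vehicle, with a top concentration of 100 uM and half-log dilutions over eight points, in duplicate.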

Read-out in test [3]: Fatty acid synthase (Homo sapiens) (UniProt P49327)
The experiment in a line: LTEA_HepaRG_FASN: Life Technologies and Expression Analysis (LTEA) Assay for Fatty Acid Synthase (FASN) using HepaRG (AID 2283448).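 For AC50: differentiated human HepaRG liver cells in serum-free induction medium.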 Conditions: mRNA level, 48 h; actives raise or lower the signal. A digest of the protocol:
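Cells were plated, cultured 48 h, switched to serum-free induction medium, then dosed in duplicate (max 100 uM, half-log dilutions, 0.5% DMSO) for 48 h. RNA was then isolated and FASN quantified by qRT-PCR.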

Read-out in test [4]: Cyclin D2 (CCND2), CCND2 (gene 894)
Description: LTEA_HepaRG_CCND2: Life Technologies and Expression Analysis (LTEA) Assay for Cyclin D2 (CCND2) using HepaRG (AID 2283449). Conditions: mRNA level, 48 h; actives raise or lower the signal. A digest of the protocol:
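CCND2 transcript levels, quantified by qRT-PCR and normalised to three housekeeping genes, were fitted bidirectionally against 0.5% DMSO. HepaRG cultures were dosed 48 h in duplicate with an 8-point half-log series up to 100 uM.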

Read-out in test [5]: Cyclin Dependent Kinase Inhibitor 1A (CDKN1A), CDKN1A (gene 1026)
The experiment in a line: LTEA_HepaRG_CDKN1A: Life Technologies and Expression Analysis (LTEA) Assay for Cyclin Dependent Kinase Inhibitor 1A (CDKN1A) using HepaRG (AID 2283450). To be noted: mRNA level, 48 h; actives raise or lower the signal. A digest of the protocol:
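Read-out is CDKN1A mRNA by TaqMan qRT-PCR, normalized to three housekeeping genes and fitted in both directions against the DMSO baseline. Human HepaRG cells were treated 48 h with test chemicals up to 100 uM in half-log steps, 0.5% DMSO.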

Read-out in test [6]: Cyclin D1 (CCND1), CCND1 (gene 595)
The experiment in a line: LTEA_HepaRG_CCND1: Life Technologies and Expression Analysis (LTEA) Assay for Cyclin D1 (CCND1) using HepaRG (AID 2283451). Conditions: mRNA level, 48 h; actives raise or lower the signal. A digest of the protocol: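 HepaRG plated 48 h, medium switched to serum-free induction medium, chemicals added in duplicate (top 100 uM, half-log steps, 0.5% DMSO) for 48 h, cells lysed, RNA measured by TaqMan qRT-PCR.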

Read-out in test [7]: catalase (CAT), CAT (gene 847)
The experiment in a line: LTEA_HepaRG_CAT: Life Technologies and Expression Analysis (LTEA) Assay for catalase (CAT) using HepaRG (AID 2283452). To be noted: mRNA level, 48 h; actives raise or lower the signal. The essentials: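 Expression of CAT was quantified by TaqMan qRT-PCR with ACTB/GAPDH/POLR2A normalization after 48 h chemical exposure of HepaRG. Eight-point half-log series, top 100 uM, in 0.5% DMSO; gain or loss fitted against vehicle.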

Read-out in test [8]: flavin-containing dimethylaniline monooxygenases 3 (FMO3), FMO3 (gene 2328)
Description: LTEA_HepaRG_FMO3: Life Technologies and Expression Analysis (LTEA) Assay for flavin-containing dimethylaniline monooxygenases 3 (FMO3) using HepaRG (AID 2283453).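 For AC50: differentiated human HepaRG liver cells in serum-free induction medium.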 To be noted: mRNA level, 48 h; actives raise or lower the signal. The essentials: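 FMO3 transcript quantified by TaqMan qRT-PCR against three housekeeping genes after 48 h chemical exposure of HepaRG cells. Eight-point half-log series, top 100 uM, 0.5% DMSO vehicle; phenobarbital 1mM induction control; up- or down-regulation fitted.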

Read-out in test [9]: Cytochrome P450 (CYP1A1), CYP1A1 (gene 1543)
Description: LTEA_HepaRG_CYP1A1: Life Technologies and Expression Analysis (LTEA) Assay for Cytochrome P450 (CYP1A1) using HepaRG (AID 2283454). To be noted: mRNA level, 48 h; actives raise or lower the signal. The essentials: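 HepaRG, 48 h post-plating switched to serum-free induction medium; 8-pt conc-response (top 100 uM, half-log, 0.5% DMSO), duplicates, 48 h. Lysis in RLT, TaqMan qRT-PCR for CYP1A1; gain or loss vs DMSO.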

Read-out in test [10]: CFLAR gene, CFLAR (gene 8837)
Description: LTEA_HepaRG_CFLAR: Life Technologies and Expression Analysis (LTEA) Assay for CFLAR gene using HepaRG (AID 2283455). To be noted: mRNA level, 48 h; actives raise or lower the signal. The essentials: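 Transcript level by qRT-PCR (normalized to ACTB, GAPDH and POLR2A) after 48 h chemical exposure of HepaRG cells, top concentration 100 uM with half-log steps, 0.5% DMSO vehicle, duplicates; fitted bidirectionally against DMSO baseline.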

Read-out in test [11]: Forkhead box O1 (FOXO1), FOXO1 (gene 2308)
The experiment in a line: LTEA_HepaRG_FOXO1: Life Technologies and Expression Analysis (LTEA) Assay for Forkhead box O1 (FOXO1) using HepaRG (AID 2283456). To be noted: mRNA level, 48 h; actives raise or lower the signal. The essentials:
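FOXO1 transcript quantified by qRT-PCR after 48 h chemical exposure (top 100 uM, half-log steps, 0.5% DMSO) of HepaRG cells, housekeeping-normalized (ACTB/GAPDH/POLR2A). Changes fitted in both directions relative to vehicle.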

Read-out in test [12]: growth arrest and DNA damage 45 (GADD45A), GADD45A (gene 1647)
Description: LTEA_HepaRG_GADD45A: Life Technologies and Expression Analysis (LTEA) Assay for growth arrest and DNA damage 45 (GADD45A) using HepaRG (AID 2283458). Conditions: mRNA level, 48 h; actives raise or lower the signal. A digest of the protocol: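 Transcript induction or loss, quantified by TaqMan qRT-PCR against three housekeeping genes, is the read-out. HepaRG cells received chemicals for 48 h across eight half-log concentrations from 100 uM in 0.5% DMSO; gain and loss fitted relative to DMSO.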

Read-out in test [13]: Forkhead box O3 (FOXO3), FOXO3 (gene 2309)
The experiment in a line: LTEA_HepaRG_FOXO3: Life Technologies and Expression Analysis (LTEA) Assay for Forkhead box O3 (FOXO3) using HepaRG (AID 2283459). To be noted: mRNA level, 48 h; actives raise or lower the signal. A digest of the protocol:
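FOXO3 transcript measured by qRT-PCR (normalized to ACTB, GAPDH, POLR2A) after 48 h exposure of HepaRG cells in serum-free induction medium. Duplicates, eight half-log concentrations up to 100 uM, 0.5% DMSO; gain or loss fitted against DMSO.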

Read-out in test [14]: ABC Transporter (ABCB1), ABCB1 (gene 5243)
Description: LTEA_HepaRG_ABCB1: Life Technologies and Expression Analysis (LTEA) Assay for ABC Transporter (ABCB1) using HepaRG (AID 2283460). Conditions: mRNA level, 48 h; actives raise or lower the signal. The essentials:
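ABCB1 transcript level measured by TaqMan qRT-PCR against three housekeeping genes after 48 h chemical exposure of differentiated HepaRG cells. Top concentration 100 uM, half-log steps, eight points, 0.5% DMSO vehicle; bidirectional fit relative to DMSO.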

Read-out in test [15]: growth arrest and DNA damage 45 (GADD45B), GADD45B (gene 4616)
The experiment in a line: LTEA_HepaRG_GADD45B: Life Technologies and Expression Analysis (LTEA) Assay for growth arrest and DNA damage 45 (GADD45B) using HepaRG (AID 2283461). Conditions: mRNA level, 48 h; actives raise or lower the signal. The essentials: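 HepaRG, ~100,000 cells/well, 48 h plating; serum-free induction medium; cpd 100 uM top, half-log x8, 0.5% DMSO, duplicate, 48 h; lysis in RLT, RNA isolation, qRT-PCR; norm ACTB/GAPDH/POLR2A; bidirectional fit vs DMSO.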

Read-out in test [16]: ABC Transporter (ABCC3), ABCC3 (gene 8714)
Description: LTEA_HepaRG_ABCC3: Life Technologies and Expression Analysis (LTEA) Assay for ABC Transporter (ABCC3) using HepaRG (AID 2283462). Conditions: mRNA level, 48 h; actives raise or lower the signal. The essentials: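 Human HepaRG, 48 h dosing, 8-pt half-log series from 100 uM, 0.5% DMSO vehicle, duplicates. ABCC3 mRNA by TaqMan qRT-PCR, housekeeping-normalized; bidirectional curve fit vs DMSO.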

Read-out in test [17]: Broad substrate specificity ATP-binding cassette transporter ABCG2 (Homo sapiens) (UniProt Q9UNQ0)
Description: LTEA_HepaRG_ABCG2: Life Technologies and Expression Analysis (LTEA) Assay for ABC Transporter (ABCG2) using HepaRG (AID 2283465). Conditions: mRNA level, 48 h; actives raise or lower the signal. The essentials:
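ABCG2 transcript was quantified by TaqMan qRT-PCR against three housekeeping genes in HepaRG cells. Cells were treated in duplicate for 48 h across an 8-point half-log series up to 100 uM, with 0.5% DMSO vehicle. Gain or loss versus DMSO was fit.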

The nature of test [18]: CEETOX_H295R_TESTO: CeeTox H295R High-throughput Steroidogenesis Assay for Testosterone (TESTO) (AID 2283457). Conditions: actives raise or lower the signal. The essentials:
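H295R, passage ≤10, 48 h dosing; media extracted with MTBE → HPLC-MS/MS for testosterone; 7-pt standard curve sets LLOQ/ULOQ; bidirectional fit vs DMSO; MTT viability same wells.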

Read-out in test [19]: ABC Transporter (ABCB11), ABCB11 (gene 8647)
Description: LTEA_HepaRG_ABCB11: Life Technologies and Expression Analysis (LTEA) Assay for ABC Transporter (ABCB11) using HepaRG (AID 2283463). Conditions: mRNA level, 48 h; actives raise or lower the signal. A digest of the protocol:
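ABCB11 transcript levels quantified by TaqMan qRT-PCR against three housekeeping genes after 48 h chemical exposure of HepaRG cultures. Concentrations up to 100 uM in half-log steps, 0.5% DMSO vehicle; both induction and suppression scored.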

Read-out in test [20]: ABC Transporter (ABCC2), ABCC2 (gene 1244)
The experiment in a line: LTEA_HepaRG_ABCC2: Life Technologies and Expression Analysis (LTEA) Assay for ABC Transporter (ABCC2) using HepaRG (AID 2283464). To be noted: mRNA level, 48 h; actives raise or lower the signal. The essentials:
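HepaRG, 48 h post-plating; serum-free induction medium; cpd 8-pt, 100 uM top, half-log, 0.5% DMSO, duplicate, 48 h. Readout: ABCC2 mRNA by qRT-PCR, norm. ACTB/GAPDH/POLR2A. Bidirectional fit vs DMSO baseline.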

Structures are written as SMILES. Calls of active or inactive are those of the source. Rule for the calls: active = hit-call score of the fitted dose curve at least 0.9, where 1 is the maximum; inactive = score below 0.9.

Broad substrate specificity ATP-binding cassette transporter ABCG2 (Homo sapiens), sequence (Q9UNQ0 whole entry, looked up): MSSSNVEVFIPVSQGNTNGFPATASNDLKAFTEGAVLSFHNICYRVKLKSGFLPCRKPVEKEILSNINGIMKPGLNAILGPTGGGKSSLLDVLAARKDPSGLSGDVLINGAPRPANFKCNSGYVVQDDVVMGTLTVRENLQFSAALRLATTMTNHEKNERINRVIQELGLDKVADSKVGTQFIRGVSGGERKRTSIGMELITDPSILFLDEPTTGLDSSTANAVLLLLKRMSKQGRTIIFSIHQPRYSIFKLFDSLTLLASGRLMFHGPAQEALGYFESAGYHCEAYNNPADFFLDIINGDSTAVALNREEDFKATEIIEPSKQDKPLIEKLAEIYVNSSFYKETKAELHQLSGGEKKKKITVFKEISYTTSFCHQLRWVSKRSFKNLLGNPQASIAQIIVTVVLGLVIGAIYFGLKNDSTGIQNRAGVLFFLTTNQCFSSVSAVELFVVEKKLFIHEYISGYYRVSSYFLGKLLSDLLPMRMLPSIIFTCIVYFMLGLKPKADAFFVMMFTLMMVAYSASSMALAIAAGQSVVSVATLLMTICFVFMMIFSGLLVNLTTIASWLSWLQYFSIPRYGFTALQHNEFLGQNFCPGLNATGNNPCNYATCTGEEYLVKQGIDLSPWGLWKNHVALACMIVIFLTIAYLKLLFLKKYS
Fatty acid synthase (Homo sapiens), sequence (P49327 whole entry, looked up): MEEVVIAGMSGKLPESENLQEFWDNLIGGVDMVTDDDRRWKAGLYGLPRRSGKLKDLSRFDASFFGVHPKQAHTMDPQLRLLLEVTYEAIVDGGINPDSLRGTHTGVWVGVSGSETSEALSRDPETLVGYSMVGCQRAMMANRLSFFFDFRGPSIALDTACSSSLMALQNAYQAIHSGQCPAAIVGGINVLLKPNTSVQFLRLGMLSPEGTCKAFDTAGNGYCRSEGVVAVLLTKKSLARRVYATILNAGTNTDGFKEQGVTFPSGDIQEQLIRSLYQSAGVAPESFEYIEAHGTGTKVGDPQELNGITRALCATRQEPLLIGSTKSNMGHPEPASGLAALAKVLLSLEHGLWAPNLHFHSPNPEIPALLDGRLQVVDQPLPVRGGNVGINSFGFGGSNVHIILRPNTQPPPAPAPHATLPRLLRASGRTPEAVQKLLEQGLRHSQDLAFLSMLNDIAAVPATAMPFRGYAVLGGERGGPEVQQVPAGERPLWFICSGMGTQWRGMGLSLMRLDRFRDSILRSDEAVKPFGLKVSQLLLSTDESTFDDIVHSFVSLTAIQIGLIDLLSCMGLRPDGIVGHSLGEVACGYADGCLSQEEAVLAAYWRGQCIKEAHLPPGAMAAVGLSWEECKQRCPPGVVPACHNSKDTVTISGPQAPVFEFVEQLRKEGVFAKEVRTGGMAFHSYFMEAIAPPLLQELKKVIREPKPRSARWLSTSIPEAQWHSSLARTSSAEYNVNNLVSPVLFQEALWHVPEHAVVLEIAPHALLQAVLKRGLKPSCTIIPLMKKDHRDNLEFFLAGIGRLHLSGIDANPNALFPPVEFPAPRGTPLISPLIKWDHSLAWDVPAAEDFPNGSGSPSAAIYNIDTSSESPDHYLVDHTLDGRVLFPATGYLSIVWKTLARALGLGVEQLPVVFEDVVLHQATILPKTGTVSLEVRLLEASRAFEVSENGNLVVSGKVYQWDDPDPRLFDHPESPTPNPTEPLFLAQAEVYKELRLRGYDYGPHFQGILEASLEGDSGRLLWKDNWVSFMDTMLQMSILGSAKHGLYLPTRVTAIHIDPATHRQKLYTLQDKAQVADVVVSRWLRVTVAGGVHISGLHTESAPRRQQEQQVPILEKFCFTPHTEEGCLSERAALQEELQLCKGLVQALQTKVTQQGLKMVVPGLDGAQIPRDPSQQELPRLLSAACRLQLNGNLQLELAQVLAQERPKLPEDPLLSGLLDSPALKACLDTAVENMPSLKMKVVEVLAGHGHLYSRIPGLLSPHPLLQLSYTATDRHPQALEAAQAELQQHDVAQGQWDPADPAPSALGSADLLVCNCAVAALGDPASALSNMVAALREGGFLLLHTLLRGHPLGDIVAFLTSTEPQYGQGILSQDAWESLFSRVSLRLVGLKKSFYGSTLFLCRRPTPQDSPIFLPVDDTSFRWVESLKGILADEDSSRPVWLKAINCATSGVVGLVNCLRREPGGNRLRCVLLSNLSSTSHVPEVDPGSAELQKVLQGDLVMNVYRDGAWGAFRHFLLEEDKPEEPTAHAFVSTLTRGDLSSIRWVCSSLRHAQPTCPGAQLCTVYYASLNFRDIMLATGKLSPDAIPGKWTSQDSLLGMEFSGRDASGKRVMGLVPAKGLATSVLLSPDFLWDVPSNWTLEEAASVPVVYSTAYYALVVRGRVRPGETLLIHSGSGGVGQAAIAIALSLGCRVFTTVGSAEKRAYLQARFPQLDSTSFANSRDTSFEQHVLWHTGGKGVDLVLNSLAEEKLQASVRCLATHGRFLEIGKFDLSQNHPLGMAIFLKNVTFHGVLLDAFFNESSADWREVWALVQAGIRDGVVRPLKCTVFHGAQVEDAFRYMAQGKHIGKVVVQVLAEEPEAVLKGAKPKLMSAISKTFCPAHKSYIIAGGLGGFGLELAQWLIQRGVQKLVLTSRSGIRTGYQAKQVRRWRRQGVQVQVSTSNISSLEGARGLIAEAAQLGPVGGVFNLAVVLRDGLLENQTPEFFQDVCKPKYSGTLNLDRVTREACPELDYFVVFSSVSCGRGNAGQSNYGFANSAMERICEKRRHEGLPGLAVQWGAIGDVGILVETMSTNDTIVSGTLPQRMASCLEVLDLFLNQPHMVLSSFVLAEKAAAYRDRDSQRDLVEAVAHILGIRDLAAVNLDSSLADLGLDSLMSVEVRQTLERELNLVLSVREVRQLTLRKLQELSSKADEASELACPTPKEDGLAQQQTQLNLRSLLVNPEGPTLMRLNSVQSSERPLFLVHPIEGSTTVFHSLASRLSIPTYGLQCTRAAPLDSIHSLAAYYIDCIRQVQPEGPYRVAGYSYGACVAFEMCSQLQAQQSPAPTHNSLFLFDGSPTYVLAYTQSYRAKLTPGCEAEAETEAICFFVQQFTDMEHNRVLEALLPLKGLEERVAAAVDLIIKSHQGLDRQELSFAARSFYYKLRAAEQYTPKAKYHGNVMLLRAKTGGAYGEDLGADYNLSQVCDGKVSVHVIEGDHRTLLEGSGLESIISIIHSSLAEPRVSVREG

Take `COc1ccc2c(c1)c(CC(=O)O)c(C)n2C(=O)c1ccc(Cl)cc1`: the result in test [1], in test [2], in test [3], in test [4], in [5] and in test [6] was inactive. For the same molecule, the result in [7], in test [8], in test [9], in test [10], in test [11] and in [12] was inactive. Further, the result in test [13], in [14], in [15], in [16] and in test [17] was inactive.
With `CCOc1ccc2c(c1)C(C)=CC(C)(C)N2`, the concentration at half-maximal activity (AC50) is 16.7 µM (active) in [1]; 50 µM (active) in [5]; 17.5 µM (active) in test [9]; 5.26 µM (active) in [14]; 1.02 µM (active) in test [17]. For the same molecule, the molecule was classed as inactive in test [2], in test [3], in test [4], in test [6], in test [7] and in test [8]. In addition, the call in test [10], in [11], in test [18], in test [12], in test [13] and in test [15] was inactive. Further, the call in test [16] and in test [19] was inactive.
As for `Nc1ccccc1N`, the call in test [1], in test [6] and in test [17] was inactive. In addition, the concentration at half-maximal activity (AC50) in test [2] was 50 µM (active); in [3], 71.4 µM (active); in test [5], 50 µM (active); in test [7] it was 61.7 µM (active); in [8] it was 63.7 µM (active); in [9], 3.28 µM (active). The half-maximal activity concentration (AC50) in [10] is 61.4 µM (active); in [11] it was 82.2 µM (active); in test [12] it was 50 µM (active); in [14] it was 68.9 µM (active); in test [15], 50 µM (active); in [16], 71.9 µM (active).
Regarding `C=CCc1ccc(O)c(OC)c1`, the call in [1], in test [2], in test [3], in [4], in test [5] and in [6] was inactive. Besides, the molecule was called inactive in test [7], in [8], in [9], in test [11], in test [12] and in test [14]. Also, the result in test [15], in test [16], in [19], in [20] and in test [17] was inactive.
